Compounds with a hit are over-represented: about 4.1% of the library has one in this group of screens.
DAX1 inh-1 – inhibitors of DAX1 repression of SF-1 activated StAR promoter; HEK293T StAR-luciferase reporter, SF-1/DAX-1 repression relief; inhibition, % at 6.8 µM; actives 1.1% (n = 370,000);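 active = inhibition above the mean over all tested compounds plus 3 SD, cut at about 3.6% in these data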;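 note: 0% = DAX-1 cells with DMSO and 100% = cells lacking DAX-1 with DMSO; higher inhibition means more luminescence from relief of DAX-1 repression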
DAX1 inh-2 – inhibits human nuclear receptor DAX1 | HEK293 Gal4-DAX1 luciferase reporter, luminescence | actives 0.99% (n = 340,000) | P51843 | inhibition, % at 6.75 µM;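 active = inhibition above the mean over all tested compounds plus 3 SD, cut at about 4.2% in these data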;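 note: 0% = DAX1-transfected cells with DMSO and 100% = empty-vector control cells with DMSO; inhibition shows as a rise in luminescence from relieved DAX1 repression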
Target sequence (P51843 207-470 limits assumed): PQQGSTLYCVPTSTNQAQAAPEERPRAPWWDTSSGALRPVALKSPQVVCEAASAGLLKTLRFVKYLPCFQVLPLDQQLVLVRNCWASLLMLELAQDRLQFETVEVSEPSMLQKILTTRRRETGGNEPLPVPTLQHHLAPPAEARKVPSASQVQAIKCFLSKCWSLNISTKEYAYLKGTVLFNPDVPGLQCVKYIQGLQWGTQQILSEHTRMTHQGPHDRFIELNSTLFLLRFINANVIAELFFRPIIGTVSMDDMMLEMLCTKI
hgDAF-12 ag – hgDAF-12 agonism, primary luciferase screen | HEK293 GAL4-hgDAF12 UAS-luciferase reporter, agonist luminescence; normalized to butyrate control | activation, % at 6.8 µM | actives 1.8% (n = 370,000) | AID 687014;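 active = activation above a cutoff set at the mean of all screened compounds plus 3 SD, cut at about 10% in these data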;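 note: 0% = DMSO wells and 100% = sodium butyrate wells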
ssDAF-12 act – activates DAF-12 receptor from parasite S. stercoralis. HEK293 ssDAF-12/GRIP1 lit1-tk-luc reporter, luminescence; % of 3 µM dafachronic acid response. activation, % at 6.8 µM. actives 1% (n = 370,000);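 active = activation above the mean over all tested compounds plus 3 SD, cut at about 0.9% in these data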;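 note: 0% = DMSO-only wells and 100% = 3 µM delta7-dafachronic acid wells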
hcDAF12 agonist – activates DAF-12 receptor from parasite H. contortus | actives 1.4% (n = 370,000) | HEK293 hcDAF-12 lit1-tk-luc reporter, luminescence; 0% DMSO, 100% Δ7-dafachronic acid | activation, % at 6.8 µM;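 active = activation above the mean of all tested compounds plus 3 SD, cut at about 5.5% in these data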;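 note: 100% = response to 3 µM Δ7-dafachronic acid high control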
* = called active by the depositor; · = no result shown.

SMILES | DAX1 inh-1 | DAX1 inh-2 | hgDAF-12 ag | ssDAF-12 act | hcDAF12 agonist
O=C(NNc1nc2ccccc2s1)Nc1ccc(F)cc1 | 1 | 6.0* | 10 | 0 | 5
COCc1c(C(=O)Nc2ccc(Cl)cc2F)oc2ccccc12 | 0 | 4 | 3 | -1 | 5
O=C(Nc1ccc(N2CCCCC2)cc1)c1ccc2ccccc2n1 | 1 | 5.5* | 9 | -1 | 4
Oc1ccc(/C=N\Nc2cc(N3CCOCC3)nc(N3CCOCC3)n2)c(O)c1 | -1 | -2 | -1 | -2 | -2
Cc1ccc2occ(/C=N/NC(=O)[C@@H](N)Cc3ccccc3)c(=O)c2c1 | 0 | 5.3* | 4 | -1 | 0
CC(Sc1nnc(-c2ccc(OC(F)F)cc2)n1N)C(=O)NCC1CCCO1 (centres undefined) | 4.4* | 0 | 1 | -1 | 0
C=CCN1[C@H](C#N)[C@@H](c2ccccc2)[C@H]1CO | 1 | · | -3 | 0 | -1
O=C([C@@H]1C[C@H]1c1ccccc1)N1CCC(Oc2cccnc2)CC1 | 0 | · | 0 | -1 | 0
Cc1noc(C)c1COc1ccccc1C(=O)NCCc1ccc(Cl)cc1 | 1 | 0 | 0 | -1 | -1
COc1ccc(-c2cc3ccc(O)cc3oc2=O)cc1OC | 0 | 0 | 3 | 0 | 5.8*
Cc1ccc(-c2cnn(-c3ccccc3)c2N)cc1 | 3 | 0 | 16* | 0 | 5
C(=C\c1ccccc1)/CNCC1CCCO1 (centres undefined) | 0 | 0 | 7 | 1.6* | 3
CC(Sc1nnc(C2CC2)n1-c1ccccc1)C(=O)N1CCCC1 (centres undefined) | 0 | 1 | 13* | -1 | 0
O=C(CSc1nnc2c3ccccc3c3ccccc3c2n1)Nc1ccccc1F | 0 | 0 | 0 | -1 | 5.8*
O=C(Nc1ccc2[nH]ncc2c1)c1ccccc1Cl | 1 | -1 | 13* | -1 | 1
CN(C(=O)CSc1ncnc2c(-c3cccs3)nsc12)C1CCCCC1 | 0 | · | 4 | 0 | 3
O=C(Nc1cccc(Cl)c1)c1ccccc1 | 0 | 1 | 9 | -1 | 0
c1ccc(-c2cc(-c3nnc4sc(Cc5cccs5)nn34)[nH]n2)cc1 | 0 | · | -1 | -1 | -2
COC(=O)[C@]1(CNC(=O)c2cc(F)ccc2F)CC(=O)N(C)[C@@H]1c1ccccc1 | 0 | · | -1 | -1 | 0
Cc1ccc(-n2ncc3c(SCc4ccccc4)ncnc32)cc1 | 2 | 1 | 12* | 0 | 6.5*
O=C(O)CCC(=O)OCCN(Cc1ccc(Oc2ccc([N+](=O)[O-])cc2)cc1)C(=O)C(Cl)Cl | -5 | -1 | -3 | -1 | 1
COC(=O)[C@]12C[C@H](CC(=O)N3CCCC3)C(=O)N(Cc3ccc(Cl)cc3Cl)C1=C[C@H](C(C)C)O[C@@H]2C1CC1 | -2 | · | -2 | 0 | 0
Cc1ccc(/C=C/C(=O)Nc2cccnc2)o1 | 0 | 1 | 1 | 1.0* | 1
CC[C@H](CCCc1ccc(OC)cc1)CCC(=O)N1CCOCC1 | -1 | · | -2 | -2 | -2
CCC(=O)Oc1ccc(C(=O)Nc2cccc(C(=O)NCC(C)C)c2)cc1 | 0 | 4.7* | 0 | -1 | -1
SMILES | DAX1 inh-1 | DAX1 inh-2 | hgDAF-12 ag | ssDAF-12 act | hcDAF12 agonist
O=C1CC(C(=O)Nc2ccccc2)S/C(=N\NC(=O)c2ccccc2Cl)N1 (centres undefined) | 0 | 4.3* | 3 | -2 | 0
CC(C)[C@H](NC(=O)[C@@H]1Cc2c([nH]c3ccccc23)C2c3ccccc3C(=O)N21)C(=O)N1CCC[C@@H]1C(=O)O (some centres undefined) | -1 | 4 | 1 | 0 | 5.7*
COc1ccc(C(=O)C2(C(=O)NCc3ccccc3)CC(c3ccccn3)=NO2)cc1 (centres undefined) | 0 | · | -3 | -1 | -1
O=C(Nc1nc2c(s1)CCCC2)c1ccc(N2C(=O)CCC2=O)cc1 | 4.2* | 1 | 4 | -1 | 4
O=C(NC1CCCCC1)c1cc(-c2ccccc2Cl)on1 | 1 | 0 | 8 | -1 | 0
CC(NCC(=O)NCCc1ccc(S(N)(=O)=O)cc1)c1ccc(F)cc1 (centres undefined) | 1 | 1 | 2 | 0 | 1
Nc1nc(N)c(N=Nc2ccc(C(=O)O)cc2)c(N)n1 | 0 | -1 | 2 | -1 | 0
CN(CC(=O)Nc1ccccc1Cl)C(=O)COC(=O)CSc1ccc(Cl)cc1 | 0 | -1 | 0 | -1 | -1
O=C(COc1ccc(Cl)cc1Cl)OCC(=O)N1CCCc2ccccc21 | 1 | 9.8* | 4 | 1 | 5
COc1cccc(CN2CC(C(=O)N3CCN(C(C)C)CC3)CCC2=O)c1 (centres undefined) | 0 | 4.6* | 1 | -1 | -1
CCOC(=O)c1c(N)sc(C(=O)OCCOC)c1C | 0 | 1 | 6 | -1 | 0
O=C(CCCC(=O)N1CCN(c2ccccc2F)CC1)c1ccccc1 | 2 | 17* | 8 | 0 | 0
CN(CCOC(=O)c1cccs1)C1CN(Cc2cn(Cc3ccccc3Cl)nn2)S(=O)(=O)C1 (centres undefined) | 1 | · | 5 | -1 | 1
C[C@H]1CCCCO[C@@H](CN(C)CC2CC2)[C@@H](C)CN([C@@H](C)CO)C(=O)c2cc(NS(=O)(=O)c3ccccc3)ccc2O1 | 1 | · | -4 | -1 | -2
CCn1c(C)nc2cc(C(=O)OC)ccc21 | 1 | 0 | 2 | -1 | 1
CC[C@H](CCCCCCCn1ccc2ccccc21)CCC(=O)N(c1ccccc1)c1ccccc1 | -1 | · | 1 | -2 | 2
CC(C)c1ccc(C2c3[nH]c4ccccc4c3C[C@H]3C(=O)N(c4ccccc4C(=O)N4CCC[C@@H]4C(=O)O)C(=O)N23)cc1 (some centres undefined) | -1 | 1 | 2 | 1 | 3
CCOc1cc(CNc2ccc3c(c2)CCC3)ccc1O | -1 | 1 | 3 | 1.2* | 4
NC(=O)CCn1c(C(=O)c2cc(Cl)c(N)c(Cl)c2)c2ccccc2[n+]1[O-] | 0 | 0 | -1 | 0 | 2
COCC(=O)Nc1ccc(S(=O)(=O)Nc2nccs2)cc1 | 0 | 4.4* | 0 | -1 | 1
O=C1OC(Cc2ccccn2)C(O)=C1C1=NCCCN1 (centres undefined) | 1 | -1 | 3 | 0 | 0
Fc1ccc(-c2nc3c4ccccc4ccn3c2Cc2ccccc2)cc1 | -1 | 1 | 2 | 1.6* | 2
CC(=O)c1c(C)[nH]c(C(=O)NCCc2ccccc2)c1C | 3 | 3 | 9 | 0 | 3
COc1ccc2nc(-c3ccccc3)[nH]c2c1 | 4 | 1 | 13* | 0 | 5
C#CCCCN([C@H](C(=O)OC)C(C)C)S(=O)(=O)c1ccc(F)cc1Br | 0 | · | 0 | -1 | 1

Screens deposited in PubChem by The Scripps Research Institute Molecular Screening Center.
